{"source": "PubChem BioAssay (NCATS)", "key": {"[1]": {"assay": "qHTS Assay for Identifying Gametocytocidal Compounds (AID 743244); note: potency is the fitted concentration of half-maximal effect;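 for max response: % is set by controls: 0 for no effect and ±100 for the full control effect; actives lower the fluorescent signal which means gametocytes are killed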", "details": "P. falciparum 3D7 stage III-V gametocytes, alamarBlue, 72 h; max response: active compounds read low", "method_in_brief": "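Stage III–V gametocytes of P. falciparum 3D7 were seeded at 20,000 cells/well onto pre-dispensed compounds. After 72 h, 37 °C, 5% CO2, alamarBlue was added for another 24 h.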"}, "[2]": {"assay": "qHTS assay for measurement of the activity of small molecule inhibitors on Zika virus induced Caspase-3 activity in human astrocytoma cells (AID 1224859);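 note: plate controls were ZIKV-infected untreated cells for no effect and uninfected cells for full effect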", "method_in_brief": "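Compound added 1 h pre-infection; ZIKV 2 FFU/cell on SNB-19 cells, 6 h, 37 C/5% CO2. Caspase-Glo 3/7 luminescence; values as % inhibition of ZIKV-induced caspase activity.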"}, "[3]": {"assay": "qHTS assay for small molecule agonists of the antioxidant response element (ARE) signaling pathway measured by Nrf2-dependant transcriptional activity (AID 720636; active = well fitted curve in the direction sought with a large enough effect in the repeat runs; an effect the other way counts as inactive or inconclusive;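 note: HepG2 cells with an ARE-driven luciferase reporter; % of control where 0% means no effect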)", "method_in_brief": "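Nrf2-dependent transcription is measured in ARE-luc HepG2 cells: compound is applied for 16 hr at 37 C after a 6 hr attachment period, and luciferase activity is quantified by luminescence using ONE-Glo.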"}, "[4]": {"assay": "qHTS assay for small molecule agonists of the antioxidant response element (ARE) signaling pathway measured by Nrf2-dependant transcriptional activity - cell viability counter screen (AID 720653; active = well fitted curve in the direction sought with a large enough effect in the repeat runs; an effect the other way counts as inactive or inconclusive; note: % is set by controls: 0 for no effect and ±100 for the full control effect)", "details": "ARE-bla HepG2 viability, CellTiter-Glo ATP luminescence, 16 h; active compounds read low", "method_in_brief": "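ARE-bla HepG2 cells treated with compounds for 16 h at 37C; this counter screen measures viability as intracellular ATP by CellTiter-Glo luminescence after 30 min at room temperature.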"}, "[5]": {"assay": "qHTS assay for cell viability of HEK293 cells (AID 743288); note: % is set by controls: 0 for no effect and ±100 for the full control effect; nearly all actives have a fitted effect of over 50% in size", "details": "ATP luminescence (CellTiter-Glo), 18 h, active compounds read low", "method_in_brief": "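Readout is luciferase-coupled ATP content (CellTiter-Glo luminescence, 30 min room temperature) as a measure of metabolically competent cells. Parental HEK293 cells were plated 5 h or more before compound addition, then treated 18 h at 37 C.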"}, "[6]": {"assay": "qHTS assay for cell viability of the p53RE-bla HCT-116 cell line (AID 743292); note: % is set by controls: 0 for no effect and ±100 for the full control effect; nearly all actives have a fitted effect of over 55% in size", "method_in_brief": "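ATP-based luminescence, 16 h compound exposure at 37 C, p53RE-bla HCT-116 cells at 4,000/well.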"}, "[7]": {"assay": "qHTS assay for small molecule antagonists of the retinoid-related orphan receptor gamma (ROR-gamma) signaling pathway - cell viability counter screen (AID 720652; active = well fitted curve in the direction sought with a large enough effect in the repeat runs; an effect the other way counts as inactive or inconclusive;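 note: CHO reporter cells with doxycycline-induced ROR-gamma expression; series mostly up to about 92 µM; % is set by controls: 0 for no effect and ±100 for the full control effect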)", "method_in_brief": "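Steps: seed CHO cells bearing TET-inducible ROR and ROR response element-luciferase; rest 5 hr at 37 C; add compound, then doxycycline; incubate 16 hr; add CellTiter-Glo and read luminescence as ATP-based viability.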"}}, "note": "A number with no mark means an inactive call. Results filed as inconclusive are left out. Calls of active or inactive are those of the source. Unless noted, calls come from the whole dose curve; as a rule, active = well fitted curve in the direction sought with a large enough effect; inconclusive = small, poorly fitted or top-dose-only effect, or another doubt; inactive = no such curve, though single readings can be large; an effect the other way counts as inactive or inconclusive.", "data": [{"compound": "CCCCC(CC)CN1CN(CC(CC)CCCC)CC(C)(N)C1", "note": "(stereo unspecified)", "values": [{"measurement": "max response", "setting": "[1]", "value": 4.3, "unit": "%"}, {"measurement": "outcome", "setting": "[2]", "value": "inactive"}]}, {"compound": "COC(=O)C(c1ccccc1Cl)N1CCc2sccc2C1", "note": "(stereo unspecified)", "values": [{"measurement": "max response", "setting": "[1]", "value": 14.8, "unit": "%"}, {"measurement": "outcome", "setting": "[2]", "value": "inactive"}]}, {"compound": "CC(=O)NCCCCCC(=O)O", "values": [{"measurement": "max response", "setting": "[1]", "value": -5.55, "unit": "%"}, {"measurement": "outcome", "setting": "[2]", "value": "inactive"}]}, {"compound": "CCN1CCN(C(=O)N[C@@H](C(=O)N[C@@H]2C(=O)N3C(C(=O)O)=C(CSc4nnnn4C)CS[C@H]23)c2ccc(O)cc2)C(=O)C1=O", "values": [{"measurement": "max response", "setting": "[1]", "value": 14.5, "unit": "%"}, {"measurement": "outcome", "setting": "[2]", "value": "inactive"}]}, {"compound": "CCCCCCCCCCCCCC(=O)OC(C)C", "values": [{"measurement": "outcome", "setting": "[3]", "value": "inactive"}, {"measurement": "max response", "setting": "[4]", "value": -11.9, "unit": "%"}, {"measurement": "max response", "setting": "[1]", "value": -3.41, "unit": "%"}, {"measurement": "max response", "setting": "[5]", "value": -1.19, "unit": "%"}, {"measurement": "outcome", "setting": "[6]", "value": "inactive"}, {"measurement": "outcome", "setting": "[2]", "value": "inactive"}]}, {"compound": "CCCc1ncc(C[n+]2ccccc2C)c(N)n1", "values": [{"measurement": "max response", "setting": "[1]", "value": 8.25, "unit": "%"}]}, {"compound": "N#C/C(=C1\\SCC(c2ccccc2Cl)S1)n1ccnc1", "note": "(stereo unspecified)", "values": [{"measurement": "max response", "setting": "[1]", "value": 17.4, "unit": "%"}]}, {"compound": "O=C(NC1CCN(CCc2c[nH]c3ccccc23)CC1)c1ccccc1", "values": [{"measurement": "max response", "setting": "[1]", "value": -6.9, "unit": "%"}, {"measurement": "outcome", "setting": "[2]", "value": "inactive"}]}, {"compound": "Cc1c(-c2ccccc2)oc2c(C(=O)OCCN3CCCCC3)cccc2c1=O", "values": [{"measurement": "max response", "setting": "[1]", "value": 3.61, "unit": "%"}, {"measurement": "outcome", "setting": "[2]", "value": "inactive"}]}, {"compound": "CN1CCN(C2=Nc3cc(F)ccc3Cc3ccccc32)CC1", "values": [{"measurement": "max response", "setting": "[1]", "value": 29, "unit": "%"}]}, {"compound": "C=C[C@@]1(C)CC(=O)[C@]2(O)[C@@]3(C)[C@@H](O)CCC(C)(C)[C@@H]3[C@H](O)[C@H](OC(C)=O)[C@@]2(C)O1", "values": [{"measurement": "max response", "setting": "[4]", "value": 4.11, "unit": "%"}, {"measurement": "max response", "setting": "[1]", "value": -8.6, "unit": "%"}, {"measurement": "max response", "setting": "[5]", "value": -8.77, "unit": "%"}, {"measurement": "outcome", "setting": "[6]", "value": "inactive"}]}, {"compound": "Cc1ccccc1OCC(O)CO", "note": "(stereo unspecified)", "values": [{"measurement": "max response", "setting": "[1]", "value": -6.04, "unit": "%"}, {"measurement": "outcome", "setting": "[2]", "value": "inactive"}]}, {"compound": "Nc1ccc(C(=O)NCC(=O)O)cc1", "values": [{"measurement": "max response", "setting": "[1]", "value": 6.7, "unit": "%"}, {"measurement": "outcome", "setting": "[2]", "value": "inactive"}]}, {"compound": "CC(=O)Nc1ccc(OCC(O)CNC(C)C)cc1", "note": "(stereo unspecified)", "values": [{"measurement": "max response", "setting": "[1]", "value": -2.82, "unit": "%"}, {"measurement": "outcome", "setting": "[2]", "value": "inactive"}]}, {"compound": "CCCCCCCCCCCCSCCOCCO", "values": [{"measurement": "max response", "setting": "[1]", "value": 3.73, "unit": "%"}, {"measurement": "outcome", "setting": "[2]", "value": "inactive"}]}, {"compound": "CC(C)(C)CC(C)(C)c1ccc(O)c(-n2nc3ccccc3n2)c1", "values": [{"measurement": "outcome", "setting": "[3]", "value": "inactive"}, {"measurement": "max response", "setting": "[4]", "value": 4.4, "unit": "%"}, {"measurement": "max response", "setting": "[5]", "value": -13.9, "unit": "%"}, {"measurement": "outcome", "setting": "[2]", "value": "inactive"}]}, {"compound": "O=C(Nc1cccc(C2=NCCN2)c1)Nc1cccc(C2=NCCN2)c1", "values": [{"measurement": "max response", "setting": "[1]", "value": -7.84, "unit": "%"}, {"measurement": "outcome", "setting": "[2]", "value": "inactive"}]}, {"compound": "CC(=O)O[C@H]1C[C@@H]2CC[C@@H]3[C@H](CC[C@@]4(C)[C@H]3C[C@H]([N+]3(C)CCCCC3)[C@@H]4OC(C)=O)[C@@]2(C)C[C@@H]1N1CCCCC1", "values": [{"measurement": "max response", "setting": "[1]", "value": -2.39, "unit": "%"}, {"measurement": "outcome", "setting": "[2]", "value": "inactive"}]}, {"compound": "CC(=O)N[C@@H](CCC(=O)O)C(=O)O", "values": [{"measurement": "max response", "setting": "[1]", "value": -0.648, "unit": "%"}, {"measurement": "outcome", "setting": "[2]", "value": "inactive"}]}, {"compound": "C=C1c2cccc(O)c2C(O)=C2C(=O)[C@]3(O)C(O)=C(C(N)=O)C(=O)[C@@H](N(C)C)[C@@H]3[C@@H](O)[C@H]12", "values": [{"measurement": "max response", "setting": "[1]", "value": -4.37, "unit": "%"}, {"measurement": "outcome", "setting": "[2]", "value": "inactive"}]}, {"compound": "Cc1cn([C@H]2C[C@H](F)[C@@H](CO)O2)c(=O)[nH]c1=O", "values": [{"measurement": "max response", "setting": "[1]", "value": -5.75, "unit": "%"}, {"measurement": "outcome", "setting": "[2]", "value": "inactive"}]}, {"compound": "O=C(O)c1ccc(S(=O)(=O)N(Cl)Cl)cc1", "values": [{"measurement": "outcome", "setting": "[3]", "value": "inactive"}, {"measurement": "outcome", "setting": "[7]", "value": "inactive"}, {"measurement": "max response", "setting": "[4]", "value": 7.82, "unit": "%"}, {"measurement": "max response", "setting": "[1]", "value": -8.91, "unit": "%"}, {"measurement": "max response", "setting": "[5]", "value": 0.513, "unit": "%"}, {"measurement": "outcome", "setting": "[6]", "value": "inactive"}, {"measurement": "outcome", "setting": "[2]", "value": "inactive"}]}, {"compound": "COc1ccc(CN(CCN(C)C)c2ncccn2)cc1", "values": [{"measurement": "max response", "setting": "[1]", "value": -8.37, "unit": "%"}, {"measurement": "outcome", "setting": "[2]", "value": "inactive"}]}, {"compound": "CN1CCc2cccc3c2[C@H]1Cc1ccc(O)c(O)c1-3", "values": [{"measurement": "Potency", "setting": "[1]", "value": "3.98 µM (active)"}, {"measurement": "outcome", "setting": "[2]", "value": "inactive"}]}, {"compound": "COc1cc(C(=S)N2CCOCC2)ccc1O", "values": [{"measurement": "max response", "setting": "[1]", "value": 19.6, "unit": "%"}]}, {"compound": "CCOC(=O)[C@@](C)(N)Cc1ccc(O)c(O)c1", "values": [{"measurement": "max response", "setting": "[1]", "value": 1.03, "unit": "%"}]}, {"compound": "O=C(Nc1ncc([N+](=O)[O-])s1)c1cccs1", "values": [{"measurement": "max response", "setting": "[1]", "value": 35.1, "unit": "%"}, {"measurement": "outcome", "setting": "[2]", "value": "inactive"}]}, {"compound": "Nc1ccc(S(=O)(=O)Nc2cnc3ccccc3n2)cc1", "values": [{"measurement": "max response", "setting": "[1]", "value": -6.45, "unit": "%"}, {"measurement": "outcome", "setting": "[2]", "value": "inactive"}]}, {"compound": "CCNC(=O)/C=C/c1cccc(Br)c1", "values": [{"measurement": "max response", "setting": "[1]", "value": 3.79, "unit": "%"}, {"measurement": "outcome", "setting": "[2]", "value": "inactive"}]}]}
